# Pf Dd2 inh: blocks in vitro growth of P. falciparum Dd2; P. falciparum Dd2 growth, SYBR Green, 72 h; Potency, µM (doses to about 28.9 µM), for the others: top-dose activity, negative = inhibition, actives largely listed as inhibitors; actives 4.3% (n = 120,000); active means well fitted inhibition curve with a large enough effect;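 further: plate controls were DMSO vehicle for no effect and reference drug for full effect; nearly all actives have a fitted effect of over 65% in size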
#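 Infected erythrocytes (Dd2, 0.3% parasitemia, 2.5% hematocrit final) are added to compound in RPMI-1640/Albumax II medium, grown 72 h at 37C in low oxygen, then lysed with saponin/Triton-X containing SYBR Green and read by fluorescence.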
# * hit, by the source's call; i = inactive; [ ] = remark or other dose. The entries come from a sample that favours hits as a whole. Potency means the concentration at half of the fitted maximal effect.
SMILES,Pf Dd2 inh
CCCN1CCN(CCCNC(=O)c2cc3c(=O)[nH]c4ccccc4c3s2)CC1,12.6µM*
O=C(c1ccccc1)N1CCC2(CC1)C(=NC1CCCCC1)NC(=O)N2c1cc(F)cc(F)c1,-9.2%
CN(C)C(=O)c1ccc(OC2CCN(C(=O)c3ccc(F)c(F)c3)CC2)nc1,53.7%
CC(=O)N1CCc2c(sc3c2c(=O)n(-c2ccccc2)c(=O)n3CC(=O)Nc2cc(C)cc(C)c2)C1,-2.6%
COc1cccc(N2C(=O)NC(=NC3CCCC3)C23CCCN(Cc2ccc(N(C)C)cc2)C3)c1 (centres undefined),11.2µM*
COc1cc(OC)cc(-c2nc3nc(C)c(CCC(=O)Nc4cc(C)cc(C)c4)c(C)n3n2)c1,8.91µM*
COCc1nc(C2CCCN(C(=O)c3ccncc3)C2)no1 (centres undefined),12.4%
COCCn1cnnc1CN(C)C(=O)c1ccc2nc(C)cn2c1,7.5%
O=C(NCc1cc2n(n1)CCNC2)C1CCCN(c2ccccn2)C1 (centres undefined),-11.1%
CCOC(=O)C1(Cc2ccccc2F)CCCN(C(=O)C(=O)c2ccco2)C1 (centres undefined),-2.3%
CCCCCCOc1ccc(C2C(=O)N(C3CCCCC3)CC(=O)N2CCCC)cc1 (centres undefined),8.91µM*
COC[C@@H]1CNC[C@H]1c1nc(C2CC2)no1,-5.3%
Cc1nc([C@@H]2CN(S(=O)(=O)C(C)C)C[C@H]2C(N)=O)n[nH]1,14.6%
CCOc1ccc(-c2cn3c(n2)sc2cc(C(=O)NCCc4ccc(OC)cc4OC)ccc23)cc1,5.62µM*
CCC1CN(C(=O)c2ccc(-c3ccsc3)nc2)CCN1C(C)C (centres undefined),i
Cc1ccccc1NC(=O)CN1C(=O)C(c2ccccc2)=NC12CCCCCC2,i
CCOc1ccc(CNCc2c(C(=O)O)n(Cc3ccc(C)cc3)c3cc(C)ccc23)cc1,-1.5%
O=C([C@@H]1C[C@H](F)CN1S(=O)(=O)Cc1ccc(Cl)cc1)N1CCCCC1,32.3%
O=C(c1cccs1)N1CCCC1c1nc(C2CCOCC2)no1 (centres undefined),-14.7%
CN1Cc2cccn2CC1CNC(=O)c1nn(C)c2ccccc12 (centres undefined),-20.0%
CC(C)Oc1ccc(CNC(=O)c2ccc3c(c2)nc2n3CCCCC2)cc1,-14.9%
CC(=O)N1CCc2c(sc3c2c(=O)n(Cc2ccccc2)c(=O)n3Cc2ccc(C)cc2)C1,-10.1%
c1ccc(-c2nc(NCc3cc4n(n3)CCCNC4)c3ccccc3n2)cc1,7.94µM*
COc1ccc(NC(=O)C2CCN(c3cc(C(F)(F)F)ncn3)CC2)cc1,i
CCOC(=O)c1c(C)n(-c2ccccc2)c2ccc(OC(=O)c3ccccc3)cc12,2.82µM*
SMILES,Pf Dd2 inh
CCOc1ccccc1NC(=O)Cn1c(N2CCC(C)CC2)nc(C)cc1=O,11.2µM*
O=C(c1ccc(Cl)cc1)N1CC(CO)C2(CCNCC2)C1 (centres undefined),-5.1%
N#Cc1cc2c(=O)n3ccccc3nc2n(-c2nnc(SCc3ccccc3)s2)c1=O,i
CCc1ccccc1NC(=O)Cn1c(=O)ccc2cc(S(=O)(=O)N3CCCC3)ccc21,10.5%
Cn1ccnc1C(=O)N1CCC(N2C(=O)C(OCC3CC3)C23CCOCC3)CC1 (centres undefined),-3.8%
COc1ccc(NC(=O)c2nnn(CC(=O)Nc3c(C)cc(C)cc3C)c2N)cc1OC,33.9%
COc1ccccc1-c1ccc2ncc(Nc3cccc(O)c3)n2n1,12.6µM*
Cc1ccc(-n2ncc(C(=O)NCCCN3CCCCC3)c2C2CCN(C(=O)OC(C)(C)C)CC2)c(C)c1,8.91µM*
COc1ccc(NC(=O)Cn2ccn3nc4c(c3c2=O)CCCCC4)cc1Cl,i
Cc1ccc(C)c(NC(=O)CN2C(=O)NC3(CCC(C)CC3)C2=O)c1 (centres undefined),-17.9%
Cc1ccc(C(=O)NCCSc2c[nH]c3ccccc23)cc1C,6.5%
O=C(O)C1CC2(CCN(C(=O)CCCn3ccnc3)CC2)CN1 (centres undefined),-5.3%
O=C(c1ccccc1F)N1CCCC2(CC(c3cccnc3)=NO2)C1 (centres undefined),13.3%
CCCN1C(=O)c2[nH]nc(-c3ccc(OC)cc3)c2C1c1ccccn1 (centres undefined),-18.6%
CCS(=O)(=O)N1CCOc2ccc(CN3CCc4ccccc4C3)cc2C1,-7.7%
COC(=O)c1sccc1S(=O)(=O)N(CC(=O)Nc1ccc(C)cc1)c1ccccc1,-17.4%
O=C(CCn1ccn2nc3c(c2c1=O)CCCC3)N1CCN(c2ccc(Cl)cc2)CC1,-9.0%
COC[C@H]1C[C@@H](NCc2nccn2C)[C@H](O)[C@@H]1O,-5.7%[44.1 µM]
Cc1cccc(C)c1Oc1ncccc1CNC(=O)c1[nH]ncc1Cl,i
Cc1ccc(-n2nc(C)c3c(C)c(CCC(=O)NCc4ccccc4Cl)c(C)nc32)cc1,5.62µM*
O=C(Nc1ccccc1)N(Cc1ccc2c(c1)OCO2)C1CCN(Cc2ccccc2)CC1,-28.3%
O=C(c1cn[nH]c1-c1ccc(F)cc1)N1CC2CC(C1)[C@H]1CCCC(=O)N1C2 (some centres undefined),-26.7%
Cc1ccc(CNC(=O)C2(c3ccc(NC(=O)C4CC4)cc3)CCC2)cc1,-6.0%
CCNC(=O)N1CCCC(c2noc(COc3ccccc3)n2)C1 (centres undefined),-12.4%
CCn1cc(S(=O)(=O)N2CCC3(CC2)CNC(C(=O)O)C3)cn1 (centres undefined),-8.5%
SMILES,Pf Dd2 inh
O=S(=O)(c1ccc(F)cc1)N1CCC(Oc2ccc(-c3noc(C4CC4)n3)cc2)C1 (centres undefined),-12.0%[5.79 µM]
Cc1ccc(N2C(=O)c3n[nH]c(C)c3C2c2ccc(Cl)cc2)cc1 (centres undefined),-18.0%
CCOc1ccc(CCNC(=O)CCc2c(C)nc3c(c(C)nn3-c3ccccc3)c2C)cc1OCC,7.94µM*
CN(Cc1ccc(-c2ccccc2)cc1)C(=O)Nc1ccccc1,-3.1%[44.1 µM]
Cc1cc(C)cc(NC(=O)C2CCN(C(=O)c3cnn(-c4ccccc4)c3-n3cccc3)CC2)c1,10.3%
CCN1C(=O)CCc2cc(NC(=O)Cc3ccc(F)cc3)ccc21,-15.3%
COCCOc1ccc(-c2ccnc(OC)c2C#N)cc1,-24.4%
O=c1c2c(CO)c(-c3ccccc3)nn2ccn1Cc1cc(F)ccc1F,-13.4%
Cc1ccc(CN2CCSc3ccc(C(=O)NCc4ccc(OC(C)C)cc4)cc32)cc1,-23.6%
Cc1ccc(CN2C[C@@H]3C(=O)N(C)C(=O)[C@@H]3C2)cc1C,12.7%
CCn1nccc1C(=O)NCCC1CCN(C(=O)Nc2cccc(C)c2)CC1,-14.4%
CC(=O)NC[C@H]1O[C@H](Cc2cc(-c3ccc(F)cc3)on2)CC[C@@H]1O,i
CCN(CC)Cc1cnc2c(C(=O)N3[C@H]4CCNC[C@@H]3CC4)cnn2c1,1.3%
CCN1CCC(CCNC(=O)C2N(C(C)C)C(=O)C23CCCCC3)CC1 (centres undefined),16.5%
O=C(Cc1ccccc1)N1CC2CC(C1)[C@H]1CCCC(=O)N1C2 (some centres undefined),-0.2%
COc1ccc(C)cc1NC(=O)N1CCC(OC2CCN(S(C)(=O)=O)CC2)CC1,13.7%
O=C(Nc1ccc2[nH]ccc2c1)c1ccc(-c2ncc3cnc(C4=CCOCC4)cn23)cc1,1.58µM*
CCOc1ccccc1C1NC(=O)N(CC(=O)Nc2ccc(C(C)=O)cc2)C2=C1C(=O)OC2 (centres undefined),-5.8%

# Assay outcomes (PubChem BioAssay)
